Screening results from PubChem BioAssay.
AmpC inh no detg: inhibitors of E. coli AmpC beta-lactamase without detergent; P00811; AmpC nitrocefin hydrolysis, absorbance 480 nm, 0.0001% Triton; Potency, µM (series often up to 57.1 µM), actives largely listed as inhibitors; actives 0.52% (n = 330,000); AID 485341; further: nearly all actives have a fitted effect of over 20% in size
Target sequence (P00811 whole entry, looked up): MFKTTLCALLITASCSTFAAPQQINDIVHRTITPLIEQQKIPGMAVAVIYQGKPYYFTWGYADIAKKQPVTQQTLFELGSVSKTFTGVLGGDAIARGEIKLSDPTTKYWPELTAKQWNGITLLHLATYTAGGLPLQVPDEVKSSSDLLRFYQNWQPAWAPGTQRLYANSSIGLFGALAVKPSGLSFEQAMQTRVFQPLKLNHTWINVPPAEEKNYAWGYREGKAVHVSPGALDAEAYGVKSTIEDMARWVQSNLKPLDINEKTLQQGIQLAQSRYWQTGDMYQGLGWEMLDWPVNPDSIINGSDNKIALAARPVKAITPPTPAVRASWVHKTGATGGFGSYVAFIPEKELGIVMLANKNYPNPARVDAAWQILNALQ
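20 mM phosphate pH 7.0 + 0.01% (detergent screen) or 0.0001% Triton X-100; 5.3 nM AmpC reagent; cpd preinc 15 min RT; nitrocefin (800 uM stock) to start; A480 q20 s × 4 min; Activity was normalised to no-enzyme and no-compound control wells.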
AmpC detergent: AmpC beta-lactamase inhibition with detergent present; AmpC hydrolysis of nitrocefin, absorbance 480 nm, 0.01% Triton; AID 485294; Potency, µM (top dose mostly 114 µM), usual class: inhibitors; actives 0.041% (n = 370,000); further: nearly all actives have a fitted effect of over 25% in size
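AmpC (5.3 nM in the dispensed reagent) in 20 mM phosphate pH 7.0 with 0.01% (detergent screen) or 0.0001% Triton X-100 was preincubated with compounds for 15 min at room temperature. Nitrocefin was then added from an 800 uM solution, and hydrolysis was followed at 480 nm.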
Of the large screens only hits and unclear results are named; the others gave an inactive call. The full list was thinned out, with hits kept by preference. The call rests on the fitted dose curve; in most records, active means well fitted curve in the direction sought with a large enough effect; inconclusive means small, poorly fitted or top-dose-only effect, or another doubt; inactive means no such curve, though single readings can be large; an effect the other way counts as inactive or inconclusive.

COCCN(C(=O)Cc1cccs1)C(C(=O)NCc1ccc(OC)cc1)c1ccc(C)cc1 (stereo not given)	AmpC inh no detg 0.32µM
CCCNC(=O)CS(=O)(=O)Cc1nc(-c2ccccc2C)oc1C	AmpC inh no detg 3.55µM
COc1ccc(CNC(=O)CCC(=O)N2CCSc3ccccc32)cc1	none (no result: AmpC inh no detg)
N=C1SC(c2ccccc2)C(=O)N1c1ncc(Cc2ccccc2Cl)s1 (stereo not given)	AmpC inh no detg 16µM
Cc1ccc(CNC(=O)CS(=O)(=O)Cc2nc(-c3ccccc3C)oc2C)cc1	none (no result: AmpC inh no detg)
Cc1ccc(N2C(=O)CC(Nc3ccc(Cl)c(S(=O)(=O)N(C)C)c3)C2=O)c(C)c1 (stereo not given)	AmpC inh no detg 28µM
COC(=O)C(NC(=O)c1ccc(F)cc1)(Nc1ncc(S(=O)(=O)c2ccc([N+](=O)[O-])cc2)s1)C(F)(F)F (stereo not given)	AmpC inh no detg 8.9µM
Cc1ccc(CSCC(=O)Nc2ccc3c(c2)OCO3)cc1	none
O=C(CSc1ncc(-c2ccccc2)[nH]1)Nc1cccc(Br)c1	none (no result: AmpC inh no detg)
O=C(NCCc1ccccc1)c1ccc(CSc2nc3cccnc3n2Cc2ccccc2)cc1	none (no result: AmpC inh no detg)
Cc1ccccc1NC(=O)CN1C(=O)S/C(=C\c2ccc(-c3cc(C(=O)O)ccc3C)o2)C1=O	AmpC detergent 56µM
CC(C)NC(=O)C1CCCN(S(=O)(=O)c2cccs2)C1 (stereo not given)	none
COc1ccc(CC(=O)Nc2ccc(-c3cn4ccccc4n3)cc2)cc1	none
COc1ccc(-c2nc(CS(=O)(=O)CC(=O)Nc3ccc(Cl)cc3)c(C)o2)cc1	AmpC inh no detg 3.98µM
Cc1ccc(Nc2ncnc3nc[nH]c23)cc1Cl	none
COc1cccc(C(c2sc3nc(-c4ccco4)nn3c2O)N2CCN(C)CC2)c1 (stereo not given)	none (no result: AmpC inh no detg)
COc1cccc(C2C(C(=O)c3cc4ccccc4o3)=C(O)C(=O)N2c2cc(C)on2)c1OC (stereo not given)	none
O=C(CCc1ccccc1)c1c(O)cc(O)cc1O	AmpC inh no detg 18µM
COc1ccc(N(C(=O)c2ccccc2)S(=O)(=O)c2ccc3c(c2)n(C)c(=O)n3C)cc1	none (no result: AmpC inh no detg)
Clc1ccc(-n2cnnn2)cc1	none
CCOc1ccc(CC(=O)NNC(=S)NC)cc1	none
O=C(NN1C(=O)/C(=C/C=C/c2ccco2)SC1=S)c1ccccc1O	AmpC inh no detg 16µM
CCOc1cc(C=C(C#N)C#N)ccc1Oc1ccc([N+](=O)[O-])cn1	none
Cc1ccc(C)c(NS(=O)(=O)c2cc(C(=O)NCCSC3CCCCC3)ccc2C)c1	none
O=C(O)C/C(=C\c1cccc(NC(=O)c2ccccc2Cl)c1)c1nc2ccccc2s1	AmpC inh no detg 16µM
Cc1ccc(NC(=O)COc2coc(CN3c4ccccc4CC3C)cc2=O)c(C)c1 (stereo not given)	none
COc1cc(O)c(C(=O)O)c(CCc2ccccc2)c1	none (no result: AmpC detergent)
Cc1ccc(S(=O)(=O)NC(=O)Nc2nnc(C3CC3)s2)cc1	AmpC inh no detg 4.5µM
COc1ccc(-n2c(=O)cc(N3CCCCCC3)[nH]c2=O)cc1	none
Cc1c(/C=N/NC(=O)CNc2ccccc2)c2ccccn2c1C(=O)c1ccc(Cl)cc1	AmpC inh no detg 2.51µM
COc1ccc(C(=O)Nc2cccc(C(=O)OCc3cc(=O)n4nc(C5CC5)sc4n3)c2)cc1	none (no result: AmpC inh no detg)
CCCCNC(=S)N(C)/N=C/c1sc(N2CCCCC2)nc1-c1cccs1	AmpC inh no detg 11µM
O=C(CCl)Nc1nc(-c2ccco2)c(-c2ccco2)s1	none
O=C(NCc1ccco1)c1cccc2ccccc12	AmpC detergent inconclusive
N#CC1=C(N)Oc2cc(N)ccc2C1c1ccccc1Cl (stereo not given)	AmpC detergent inconclusive
CN(Cc1ccccc1)S(=O)(=O)c1ccc(-c2cnc(C3CC3)o2)cc1	none (no result: AmpC inh no detg)
CCC(Oc1ccc(F)cc1)C(=O)Nc1nc(-c2ccc(F)cc2)ns1 (stereo not given)	none (no result: AmpC inh no detg)
CC1CCc2[nH]c3ccc(C(=O)N(C)CC(=O)Nc4ccccc4Br)cc3c2C1 (stereo not given)	AmpC inh no detg 28.2µM
Cc1ccc(-n2ncc3c(NCCC4=CCCCC4)ncnc32)cc1	none (no result: AmpC inh no detg)
CC1Cc2ccccc2N1Cc1cc(=O)c(OCC(=O)Nc2ccccc2)co1 (stereo not given)	AmpC inh no detg 35.5µM
O=C(CC1Oc2ccccc2NC1=O)NCCCN1CCOCC1 (stereo not given)	AmpC inh no detg 2.5µM, AmpC detergent inconclusive
CC(C)c1ccc(S(=O)(=O)/N=C2\C=C(NS(=O)(=O)c3ccccc3)C(=O)c3ccccc32)cc1	none
O=C(CSc1nc2nc(-c3cccs3)cc(C(F)(F)F)c2c(=O)[nH]1)Nc1c(F)c(F)c(F)c(F)c1F	none
Cc1ccc(C2CC(=O)N(Cc3ccc(F)cc3)c3c2c(C)nn3-c2nc(C)cc(C)n2)cc1 (stereo not given)	none (no result: AmpC inh no detg)
CC(=O)c1ccc(NC(=O)c2nn(C)c3c2COc2ccccc2-3)cc1	none (no result: AmpC inh no detg)
Cc1ccc(NC(=O)/C(C#N)=C/c2cc(C)n(-c3ccc(N4CCOCC4)c([N+](=O)[O-])c3)c2C)c(C)c1	none
O=C(Nc1ccc(-c2nc3ccccc3[nH]2)cc1)c1ccco1	none
Cc1cc(C(=O)Nn2c(-c3ccc(Br)cc3)nc3ccccc3c2=O)ccc1[N+](=O)[O-]	AmpC inh no detg 14.1µM
Cc1cc2c(s1)c1c(n2C)C(=O)N(Cc2ccccc2F)C1	AmpC detergent inconclusive
O=C(CCn1c(=O)c2sccc2n(Cc2cc(=O)n3ccccc3n2)c1=O)NCc1ccco1	none
O=C(c1ccco1)N1CCN(c2cc(=O)n(-c3ccc(Cl)cc3)c(=O)[nH]2)CC1	AmpC inh no detg 45µM, AmpC detergent inconclusive
CCOC(=O)c1sc(NCc2ccco2)c(-c2nc3ccccc3s2)c1N	AmpC inh no detg 11µM, AmpC detergent inconclusive
Cc1ccc(S(=O)(=O)Nc2nnc(C3CCCCC3)s2)cc1	none
CC(=O)c1ccc(NC(=O)CSc2ccsc2[N+](=O)[O-])cc1	AmpC inh no detg 4.47µM
C=CCn1c(=NC(=O)C2CC2)sc2cc(NC(C)=O)ccc21	none
O=C(CN1C(=O)COc2ccc(Cl)cc21)Nc1ccc(F)cc1	none (no result: AmpC inh no detg)
O=C(COC(=O)C12CC3CC(CC(Br)(C3)C1)C2)Nc1c(F)cccc1F	none (no result: AmpC detergent)
CCOc1cccc2cc(-c3nc4sc5c(c4c(=O)[nH]3)CCC(C(C)(C)C)C5)c(=O)oc12 (stereo not given)	none (no result: AmpC inh no detg)
Cc1ccc(S(=O)(=O)N(C)c2ccc(OCC(=O)Nc3nnc(C4CC4)s3)cc2)cc1	AmpC inh no detg 14µM
COc1cc(NS(=O)(=O)c2ccc(NC(=S)NC(=O)C3CCCC3)cc2)nc(OC)n1	AmpC inh no detg 15.8µM
Cc1ccc(NC(=O)C2CCN(S(=O)(=O)c3ccc4c(c3)CCCN4C(=O)C3CCC3)CC2)cc1	none (no result: AmpC inh no detg)
CC1NC2(C(=O)N(Cc3ccccc3)c3ccccc32)C2C(=O)N(c3ccccc3)C(=O)C12 (stereo not given)	AmpC inh no detg 11µM, AmpC detergent inconclusive
COc1ccc(NC(=O)CS(=O)(=O)Cc2nc(-c3ccc(C)cc3)oc2C)cc1	none
Cc1ccc(NC(=O)c2sc3nc[nH]c(=O)c3c2C)cc1C	none (no result: AmpC inh no detg)
CCOC(=O)c1cccc(NC(=O)c2ncoc2-c2ccco2)c1	none (no result: AmpC inh no detg)
CC(=O)Nc1nc(C)c(-c2csc(Nc3ccc(O)cc3)n2)s1	AmpC inh no detg inconclusive
CCOC(=O)/C=C1\SCC(=O)N1CC(=O)NC(C)c1ccccc1 (stereo not given)	none
